PubChem BioAssay
Unmarked numbers belong to inactive results. For some assays here: Measured potencies and affinities stand elsewhere. The source made the active and inactive calls. Unless noted, the rule behind the calls is not given here.

What was measured:
[1] = antimalarial activity against Dd2 strain (AID 2302;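 active = growth inhibition above 50% at the single 2 µM test dose, taken to imply half-maximal potency below 2 µM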;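 note: 0% = DMSO untreated growth and 100% = chloroquine plus artemisinin killed control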); details: P. falciparum Dd2 in RBCs, LDH growth readout, 72 h; at 2 µM; active compounds read high
[2] = HepG2 cytotoxicity, primary screen, cytotoxicity control for P. falciparum antimalarial project, cell-based, ATP luminescence (AID 2303;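 active = inhibition above 50%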;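 note: 0% = DMSO wells and 100% = digitonin-killed cells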); details: HepG2 viability, 24-48 h, at 10 µM, active compounds read high
[3] = target: L-lactate dehydrogenase (Plasmodium falciparum (isolate CDC / Honduras)) (UniProt Q27743); experiment: PfLDH activity inhibition – cell lysate, 3D7 strain, counter-screen for P. falciparum growth inhibition project (AID 2304);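 note: 0% = vehicle and 100% = reference inhibitor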; details: P. falciparum 3D7 crude extract, LDH APAD/NBT absorbance; at 2 µM; active compounds read high
Chain of L-lactate dehydrogenase (Plasmodium falciparum (isolate CDC / Honduras)) (Q27743 whole entry, looked up): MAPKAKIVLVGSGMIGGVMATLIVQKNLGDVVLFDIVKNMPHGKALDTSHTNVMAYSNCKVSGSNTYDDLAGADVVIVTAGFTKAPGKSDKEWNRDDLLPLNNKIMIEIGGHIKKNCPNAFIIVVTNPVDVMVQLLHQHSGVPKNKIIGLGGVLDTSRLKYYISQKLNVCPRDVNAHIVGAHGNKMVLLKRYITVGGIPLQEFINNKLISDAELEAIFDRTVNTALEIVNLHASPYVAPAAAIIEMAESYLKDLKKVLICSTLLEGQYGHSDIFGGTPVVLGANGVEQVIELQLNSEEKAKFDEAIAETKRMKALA

[4] = inhibition of 3D7 malaria parasite growth – strain 3D7 (AID 2306);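 note: 0% = DMSO wells and 100% = chloroquine plus artemisinin control wells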; details: P. falciparum 3D7 erythrocytic growth, LDH absorbance, 72 h; at 2 µM; active compounds read high
[5] = target: Calcium-dependent protein kinase 1 (Plasmodium falciparum (isolate 3D7)) (UniProt P62344); experiment: PfCDPK1 kinase inhibitors, biochemical, TCAMS library (AID 1159585; cut-off not given, nearly all actives have IC50 up to about 0.98 µM;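 note: inhibitors leave more ATP so luminescence rises with inhibition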); details: recombinant PfCDPK1, Kinase-Glo ATP depletion luminescence
Chain of Calcium-dependent protein kinase 1 (Plasmodium falciparum (isolate 3D7)) (P62344 whole entry, looked up): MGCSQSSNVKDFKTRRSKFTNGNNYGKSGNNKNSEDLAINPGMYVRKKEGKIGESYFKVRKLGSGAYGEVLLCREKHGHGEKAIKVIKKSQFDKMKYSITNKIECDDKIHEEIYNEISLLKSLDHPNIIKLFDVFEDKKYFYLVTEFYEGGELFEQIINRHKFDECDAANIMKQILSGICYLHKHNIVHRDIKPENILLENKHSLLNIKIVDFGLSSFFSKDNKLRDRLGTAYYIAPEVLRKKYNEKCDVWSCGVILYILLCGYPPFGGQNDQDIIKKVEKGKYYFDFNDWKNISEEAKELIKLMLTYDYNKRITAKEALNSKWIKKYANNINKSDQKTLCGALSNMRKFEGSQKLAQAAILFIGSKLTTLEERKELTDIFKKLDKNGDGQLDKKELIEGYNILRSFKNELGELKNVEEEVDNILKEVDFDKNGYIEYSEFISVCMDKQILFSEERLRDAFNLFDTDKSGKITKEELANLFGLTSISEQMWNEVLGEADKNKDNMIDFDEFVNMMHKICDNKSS

[6] = target: Plasmodium falciparum protein kinase 6 (PK6, PF3D7_1337100) (UniProt Q8IDW1); experiment: PfPK6 kinase inhibitors, biochemical, TCAMS library (AID 1159586); details: recombinant PfPK6, Kinase-Glo ATP depletion luminescence
Chain of Plasmodium falciparum protein kinase 6 (PK6, PF3D7_1337100) (Q8IDW1 1-305): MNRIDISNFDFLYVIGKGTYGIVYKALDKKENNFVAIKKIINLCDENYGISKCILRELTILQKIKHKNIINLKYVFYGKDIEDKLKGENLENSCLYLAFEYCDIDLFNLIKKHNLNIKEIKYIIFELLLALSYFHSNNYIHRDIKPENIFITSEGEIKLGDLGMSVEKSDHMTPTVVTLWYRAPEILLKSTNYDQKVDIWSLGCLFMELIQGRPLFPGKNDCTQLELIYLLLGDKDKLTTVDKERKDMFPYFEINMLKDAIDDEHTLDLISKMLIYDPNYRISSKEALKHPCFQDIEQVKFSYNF

[7] = target: Protein kinase 7 (PK7), Plasmodium falciparum 3D7 (PF3D7_0213400) (UniProt Q7YTF7); experiment: inhibition of Plasmodium PK7 catalytic activity – biochemical, TCAMS antimalarial set, Kinase-Glo luminescence (AID 1159587); details: recombinant PfPK7, Kinase-Glo ATP depletion luminescence
Chain of Protein kinase 7 (PK7), Plasmodium falciparum 3D7 (PF3D7_0213400) (Q7YTF7 1-343): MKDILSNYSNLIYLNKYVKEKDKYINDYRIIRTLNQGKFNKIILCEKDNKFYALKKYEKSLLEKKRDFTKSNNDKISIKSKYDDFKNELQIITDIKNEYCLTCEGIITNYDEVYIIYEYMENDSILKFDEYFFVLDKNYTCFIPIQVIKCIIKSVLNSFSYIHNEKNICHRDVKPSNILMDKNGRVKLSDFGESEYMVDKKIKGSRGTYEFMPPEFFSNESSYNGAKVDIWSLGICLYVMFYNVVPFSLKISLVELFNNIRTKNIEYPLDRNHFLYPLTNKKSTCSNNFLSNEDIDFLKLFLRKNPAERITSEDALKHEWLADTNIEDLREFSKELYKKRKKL

[8] = target: Calcium-dependent protein kinase 4 (Plasmodium falciparum (isolate 3D7)) (UniProt Q8IBS5); experiment: PfCDPK4 kinase inhibitors, biochemical, TCAMS library (AID 1159588; cut-off not given, nearly all actives have IC50 up to about 0.91 µM); details: recombinant PfCDPK4, Kinase-Glo ATP depletion luminescence
Chain of Calcium-dependent protein kinase 4 (Plasmodium falciparum (isolate 3D7)) (Q8IBS5 whole entry, looked up): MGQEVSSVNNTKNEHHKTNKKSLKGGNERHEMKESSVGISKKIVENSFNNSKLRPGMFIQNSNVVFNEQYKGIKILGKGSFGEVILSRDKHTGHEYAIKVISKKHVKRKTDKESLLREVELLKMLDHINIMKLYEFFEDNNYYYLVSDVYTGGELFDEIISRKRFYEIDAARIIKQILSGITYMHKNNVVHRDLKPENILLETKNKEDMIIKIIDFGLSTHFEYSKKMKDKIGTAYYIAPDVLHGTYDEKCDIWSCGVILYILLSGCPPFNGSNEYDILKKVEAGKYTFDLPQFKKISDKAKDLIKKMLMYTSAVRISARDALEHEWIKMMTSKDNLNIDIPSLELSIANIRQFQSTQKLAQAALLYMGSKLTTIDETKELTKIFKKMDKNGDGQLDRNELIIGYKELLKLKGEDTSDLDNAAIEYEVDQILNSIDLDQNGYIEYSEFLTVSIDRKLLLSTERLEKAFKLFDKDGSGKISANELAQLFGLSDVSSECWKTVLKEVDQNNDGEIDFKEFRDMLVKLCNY

| SMILES | growth inhibition [1] | inhibition [2] | inhibition [3] [%] | growth inhibition [4] | outcome [5] | outcome [6] | outcome [7] | outcome [8] |
| --- | --- | --- | --- | --- | --- | --- | --- | --- |
| Cc1[nH]nc2ccc(-c3ccc4nccc(N5CCC(N)CC5)c4c3)cc12 | 100% (active) | 67% (active) | -3 | 101% (active) | inactive | inactive | inactive | inactive |
| Oc1cccc(Nc2nc(NCc3ccccc3)c3ccccc3n2)c1 | 99% (active) | 21% | -7 | 95% (active) | inactive | inactive | inactive | inactive |
| Cc1cccc2[nH]c(-c3ccc(-c4ccc(CN5CCC(N)C5)cc4)s3)nc12 (stereo not given) | 98% (active) | 21% | -11 | 100% (active) | inactive | inactive | inactive | inactive |
| COc1ccc(CNCc2ccc(F)cc2)cc1-c1ccc(S(=O)(=O)NCCN2CCCC2)s1 | 65% (active) | 61% (active) | -1 | 101% (active) | inactive | inactive | inactive | inactive |
| COc1ccc2nccc([C@@H](O)CN3CCC(NC(=O)c4ccc(CN5CCN(c6cccc(C)c6)CC5C)cc4)CC3)c2c1 (stereo not given in full) | 86% (active) | 50% (active) | 4 | 97% (active) | inactive | inactive | inactive | inactive |
| CCCCCCCc1c(C)[nH]c2c(OC)cccc2c1=O | 85% (active) | -5% | 5 | 89% (active) | inactive | inactive | inactive | inactive |
| CC(CN1CCN(C)CC1)C(=O)Nc1cccc(-c2ccc(-c3nc4ccc(C(F)(F)F)cc4[nH]3)cc2)c1 (stereo not given) | 98% (active) | 11% | -2 | 101% (active) | inactive | inactive | inactive | inactive |
| CC(C)COc1ccc(Cl)cc1Cc1ccc(-c2nc3ccc(Br)cc3[nH]2)o1 | 75% (active) | 19% | -3 | 80% (active) | inactive | inactive | inactive | inactive |
| CCNc1cc(C(=O)N[C@@H](Cc2ccccc2)[C@H](O)CNC23CCC(CC2)C3)cc(N2CCCCS2(=O)=O)c1 | 99% (active) | 22% | -2 | 97% (active) | inactive | inactive | inactive | inactive |
| CCc1c(CCNCCCCCCNCCc2ccc([N+](=O)[O-])cc2)ccc(O)c1O | 23% | 5% | -1 | 94% (active) | inactive | inactive | inactive | inactive |
| CC(C)CCNc1nc(NCCc2ccccc2)c2cc(O)ccc2n1 | 97% (active) | 6% | 7 | 101% (active) | inactive | inactive | inactive | inactive |
| NC(N)=NC(=O)Nc1cc(Cl)c(Cl)c(Br)c1 | 99% (active) | 16% | -2 | 99% (active) | inactive | inactive | inactive | inactive |
| COc1ccc2nccc(N3C[C@H]4C[C@@H]3CN4CCNCc3ccc4c(n3)NC(=O)CS4)c2n1 | 0% | 21% | 1 | 99% (active) | inactive | inactive | inactive | inactive |
| O=S(=O)(Nc1cc2c(cc1O)CCN(C1CCC1)CC2)c1ccc(-c2ccc(F)cc2)cc1 | 99% (active) | 16% | -1 | 101% (active) | inactive | inactive | inactive | inactive |
| O=C(O)C1Cc2c([nH]c3ccccc23)C(c2ccc(Cl)cc2Cl)N1 (stereo not given) | 100% (active) | 7% | 0 | 91% (active) | inactive | inactive | inactive | inactive |
| N#Cc1cccc(CN(Cc2ccc(Cl)c(Cl)c2)S(=O)(=O)c2cccc([N+](=O)[O-])c2)c1 | 73% (active) | 3% | -8 | 100% (active) | inactive | inactive | inactive | inactive |
| COCCNCc1ccc(-c2cccc(CNc3ccc(OC)cc3)c2)cc1 | 2% | 16% | -1 | 94% (active) | inactive | inactive | inactive | inactive |
| CC(C)(CNCc1cccc(Oc2ccccc2)c1)c1nc(-c2ccc(Cl)c(O)c2)c(-c2ccnc(N)n2)[nH]1 | 99% (active) | 28% | 4 | 97% (active) | inactive | inactive | inactive | inactive |
| Cc1cc(NS(=O)(=O)c2cccc(C(C)N3CCC(N4CCCC4)CC3)c2)ccc1C(C)C (stereo not given) | 53% (active) | 30% | -2 | 100% (active) | inactive | inactive | inactive | inactive |
| Cc1cc(-c2nc3cncc(-c4cccc(CN5CCCC5Cc5cccnc5)c4)c3n2C)nn1C (stereo not given) | 73% (active) | -7% | -1 | 83% (active) | inactive | inactive | inactive | inactive |

| SMILES | growth inhibition [1] | inhibition [2] | inhibition [3] [%] | growth inhibition [4] | outcome [5] | outcome [6] | outcome [7] | outcome [8] |
| --- | --- | --- | --- | --- | --- | --- | --- | --- |
| O=C(Nc1ccc(-c2cccc(-c3nc4ccc(F)cc4[nH]3)c2)cc1)Nc1ccc(Cl)c(Cl)c1 | 24% | 68% (active) | 3 | 99% (active) | inactive | inactive | inactive | inactive |
| Cc1c[nH]c2cc(/C=C/C(=O)NC3CCC(CCN4CCc5ccc(C#N)cc5CC4)CC3)ccc12 (stereo not given) | 59% (active) | -1% | -2 | 95% (active) | inactive | inactive | inactive | inactive |
| CN1CCN(CCCN(Cc2cccc(-c3cccc(CNCCc4ccccc4)c3)c2)C(=O)Nc2ccccc2)CC1 | 82% (active) | 92% (active) | 0 | 97% (active) | inactive | inactive | inactive | inactive |
| CCOc1ccc(-c2nonc2NC(=O)c2ccc(F)cc2)cc1OCC | 99% (active) | 36% | 0 | 102% (active) | inactive | inactive | inactive | inactive |
| CC(=O)OCCN1C(=O)c2ccc3c4c(ccc(c24)C1=O)C(=O)N(CCOC(C)=O)C3=O | 1% | 2% | 3 | 94% (active) | inactive | inactive | inactive | inactive |
| COc1ccccc1CCCN1C(=O)C(c2ccccc2)(c2ccccc2)N=C1N | 99% (active) | 49% | -3 | 99% (active) | inactive | inactive | inactive | inactive |
| COc1ccc(NC(=O)Nc2ccc(-c3ccccc3)cc2)cc1Cn1cnc(N2CCCNCC2)cc1=O | 38% | 24% | 8 | 101% (active) | inactive | inactive | inactive | inactive |
| CNc1nc(NN=Cc2cc([N+](=O)[O-])c(Cl)cc2Cl)nc(Nc2cccc(C(F)(F)F)c2)n1 | 97% (active) | 13% | 9 | 100% (active) | inactive | inactive | inactive | inactive |
| COc1cc(Cc2cnc(N)nc2N)ccc1OCc1ccc(-c2ccccc2C#N)cc1 | 3% | 32% | 6 | 93% (active) | inactive | inactive | inactive | inactive |
| CNC(=O)c1cnc(Nc2ccc(N3CCOCC3)cc2)nc1Nc1cccc(OC)c1 | 41% | 2% | -2 | 96% (active) | inactive | inactive | inactive | inactive |
| O=C(Nc1ccccc1O)C1CCN(c2ncnc3cc(-c4ccc(F)cc4)sc23)CC1 | 94% (active) | 10% | 4 | 97% (active) | inactive | inactive | inactive | inactive |
| O=C(Nc1ccc(N2CCN(C(=O)C=Cc3ccccc3)CC2)c(Cl)c1)c1ccc([N+](=O)[O-])o1 | 90% (active) | 98% (active) | -5 | 97% (active) | inactive | inactive | inactive | inactive |
| Nc1ccnc2ccc(NC(=O)CCCCCc3ccccc3)cc12 | 30% | 47% | 3 | 96% (active) | inactive | inactive | inactive | inactive |
| O=C(/C=C/c1ccccc1Cl)Nc1ccc(Br)c(OCCN2CCN(CCN3CCOCC3)CC2)c1 | 91% (active) | 22% | -3 | 98% (active) | inactive | inactive | inactive | inactive |
| COc1ccc2nc(C)cc(NN=Cc3ccccc3[N+](=O)[O-])c2c1 | 99% (active) | 2% | -2 | 101% (active) | inactive | inactive | inactive | inactive |
| Cc1ccc2nc(-c3ccc(C=CC(=O)NC4CCN(Cc5ccccc5)CC4)cc3)[nH]c2c1 | 92% (active) | 9% | -1 | 101% (active) | inactive | inactive | inactive | inactive |
| Cc1cc(N[C@@H](Cc2ccccc2)C(=O)NCCOc2ccccc2)nc(NCCc2ccccc2)n1 | 68% (active) | 12% | -1 | 101% (active) | inactive | inactive | inactive | inactive |
| Cc1cccc(CN2CCCC3(CCN(Cc4ccccc4O)C3)C2)c1 (stereo not given) | 76% (active) | 14% | -3 | 99% (active) | inactive | inactive | inactive | inactive |
| CCCc1ccc(C2CCN(CCCCNC(=O)c3ccc(NC(=O)c4ccc(Cl)cc4)cc3)CC2)cc1 | 100% (active) | 39% | 1 | 100% (active) | inactive | inactive | inactive | inactive |
| COc1ccccc1-n1ccnc1SCC(=O)Nc1cc(C(F)(F)F)ccc1Cl | 97% (active) | -2% | 2 | 97% (active) | inactive | inactive | inactive | inactive |
